# Only some compounds are listed: those with a hit (about 1.7% of all), similar ones and a draw of the others.
# GLP1R ag: activates the human GLP-1 receptor; P43220; HEK293 GLP-1R CRE-luciferase, luminescence, 4-6 h; cells express a hypersensitive GLP-1R form; hit rate 0.007% among 380,000; Potency, µM (doses to about 45.6 µM), for inactives: at the highest dose activation, usual class: activators; also: % of control where 0% means no effect
# Target sequence (P43220 whole entry, looked up): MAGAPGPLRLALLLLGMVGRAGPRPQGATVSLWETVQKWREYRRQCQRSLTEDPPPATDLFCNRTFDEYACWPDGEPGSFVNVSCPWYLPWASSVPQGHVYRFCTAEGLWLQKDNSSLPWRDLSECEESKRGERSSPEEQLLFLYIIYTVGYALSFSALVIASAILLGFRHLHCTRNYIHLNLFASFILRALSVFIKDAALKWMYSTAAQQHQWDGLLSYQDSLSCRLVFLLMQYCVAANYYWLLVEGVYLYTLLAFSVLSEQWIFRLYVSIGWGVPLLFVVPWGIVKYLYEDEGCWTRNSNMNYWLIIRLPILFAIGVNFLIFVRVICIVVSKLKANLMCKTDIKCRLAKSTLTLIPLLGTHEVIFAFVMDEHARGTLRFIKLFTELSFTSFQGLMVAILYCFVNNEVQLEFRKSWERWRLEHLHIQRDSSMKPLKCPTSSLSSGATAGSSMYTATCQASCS
# GLP1R cytotox: cytotoxicity in counter-screen for GLP-1R inverse agonists | HEK293 cAMP-luciferase reporter cells, luminescence, 24 h | hit rate 0.13% among 410,000 | Potency, µM (doses to about 38.3 µM), for the others: at the top dose activity change, negative = inhibition, hits mostly inhibitors;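 also: loss of luciferase light is scored as toxicity; % is scaled to controls: 0 for no effect and ±100 for the full control effect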
#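 Seeding density was 200 cells/uL; after overnight-length (12 h) culture, 23 nL compounds went on for 24 h at 37 °C. Readout used a luciferase detection reagent, luminescence taken after 12 min at room temperature.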
# GLP-1R inv ag: acts as inverse agonist at human GLP-1 receptor. P43220. HEK293 GLP-1R CRE-luciferase, luminescence, 24 h; GLP-1R form is constitutively active. Potency, µM (series often up to 38.3 µM), without a hit: top-dose activity change, negative = inhibition, usual class: inhibitors. hit rate 1.6% among 410,000; also: % is scaled to controls: 0 for no effect and ±100 for the full control effect; nearly all actives have a fitted effect of over 55% in size
#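 Luminescence readout: a drop in cAMP-driven luciferase signal flags inverse agonism at a constitutively active GLP-1R stably expressed in HEK293. Compound exposure lasted 24 hr at 37 deg C, 5% CO2.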
# * = called active by the depositor; ? = inconclusive; . = not tested or not shown. Calls follow the shape of the dose curve; as a rule, active = well fitted curve in the direction sought with a large enough effect; inconclusive = small, poorly fitted or top-dose-only effect, or another doubt; inactive = no such curve, though single readings can be large; an effect the other way counts as inactive or inconclusive. Potency is read from the fitted curve at half-maximal effect.
SMILES,GLP1R ag,GLP1R cytotox,GLP-1R inv ag
Cc1cccc(Cn2c(=O)n(CC3CCC(C(=O)NC(C)C)CC3)c(=O)c3sccc32)c1 (stereo not given),.,-3%,7%
CC(=O)c1ccc(NC(=O)c2cnn3ccccc23)cc1,-6%,-6%,2.5µM*
CC(=O)/C(=N/Nc1ccccc1[N+](=O)[O-])N1CCCc2ccccc21,21%,?,10µM*
CCOC(=O)c1ccc(Oc2nc(NC(C)(C)C)nc(N(C)C)n2)cc1,3%,-19%,7.9µM*
CC(C)NC(=O)C1Cc2c(-c3ccccc3Oc3ccccc3)ccnc2O1 (stereo not given),-2%,2%,-26%
CCc1nc2ccc(C(=O)NCCCn3ccnc3)cn2c1N(CC)CCOC,3%,7%,3%
NS(=O)(=O)c1ccc(NC(=O)Nc2ccc(S(N)(=O)=O)cc2)cc1,0%,12%,0%
CN(C)C(=O)c1cn(-c2ccccc2)nc1-c1cccs1,15%,-1%,-9%
CCCCCn1c(=O)[nH]c2cc(C(=O)NC(C)CC)ccc2c1=O (stereo not given),-2%,0%,1%
COCCn1c(C)cc(C(=O)CSc2cc(C)c3ccccc3n2)c1C,1%,10%,13µM*
COc1ccc(N(Cc2cccs2)C(=O)COc2cccc(Cl)c2)cc1,.,2%,14µM*
O=C(/C=C/c1ccc2c(c1)OCO2)N1CCN(c2n[nH]c(=O)[nH]c2=O)CC1,9%,-1%,24%
Cc1c(C(=O)N(Cc2cccc(Br)c2)C2CCS(=O)(=O)C2)oc2ccc(F)cc12 (stereo not given),-3%,-12%,22µM*
CC(C)c1ccc(CN2CCN(C(=O)CCl)CC2)cc1,-5%,?,5.6µM*
O=C(CC1C(=O)NCCN1C(=O)c1ccc(Cl)cc1)Nc1ccc(F)cc1 (stereo not given),-11%,1%,-2%
CCOc1cc(-c2nc(-c3ccccc3)c(-c3cc([N+](=O)[O-])ccc3C)[nH]2)ccc1O,-4%,-30%,-29%
CN1CCN(C(=O)c2ccc(CS(=O)Cc3ccc(Cl)cc3)o2)CC1 (stereo not given),-4%,-2%,-12%
Cc1cccc(/C=C2\Sc3ccc(C(=O)N4CCC(C)CC4)cc3N(C)C2=O)c1,11%,0%,?
Cc1ccc(CN(Cc2ccco2)C(=O)COc2ccc(Cl)cc2Cl)cc1,.,7%,?
CNC(=S)N(Cc1ccc(OC)cc1)C1CC(=O)N(c2ccc(Cl)cc2)C1=O (stereo not given),-2%,-16%,11µM*
COc1ccc(CCNC(=O)C2CCC(=O)N2CCc2ccccc2)cc1OC (stereo not given),-6%,1%,8%
Cc1cc(O)ccc1Nc1cc(-c2cccc(N(C)C)c2)ncn1,15%,6%,16%
COc1ccc(OC)c(C(c2nnnn2C2CCCC2)N2CCN(c3ccc(F)cc3)CC2)c1 (stereo not given),-2%,-12%,?
CC(=O)c1cccc(-n2c(=O)c3c4c(sc3n(Cc3cccc(C)c3)c2=O)CN(C(C)=O)CC4)c1,0%,2%,7%
O=C(CC1SC(=Nc2ccc(OC(F)F)cc2)N(CCC2=CCCCC2)C1=O)Nc1ccccc1F (stereo not given),-9%,?,?
SMILES,GLP1R ag,GLP1R cytotox,GLP-1R inv ag
O=C1c2cccc(OCc3ccc(F)cc3)c2CCN1Cc1ccc(F)cc1,-9%,-4%,?
FC(F)(F)c1nc2ccccc2nc1N/N=C\c1ccccc1,2%,8.9µM*,?
CCn1c(=N)n(CC(=O)c2ccc(Cl)c(Cl)c2)c2ccccc21,15%,-26%,?
COc1ccc(-n2ncc3c(NC4CCCC4)ncnc32)cc1,.,-22%,7.9µM*
CN1CCN(CCOC2Cc3ccccc3Sc3ccc(Cl)cc32)CC1 (stereo not given),-25%,?,8.9µM*
Cc1ccc(C(C(=O)NC2CCCC2)N(C(=O)Cc2cccs2)c2ccc(C)c(C)c2)o1 (stereo not given),3%,-28%,10µM*
COc1ccc2c(Sc3ccc(C)cc3)c(C(=O)NCc3ccc(F)cc3)[nH]c2c1,.,2%,7%
COc1cccc(NC(=O)C(Sc2nnc(Nc3ccccc3C)s2)c2ccccc2)c1 (stereo not given),-10%,?,10µM*
CCC(=O)Nc1nnc(SCC(=O)NCCc2ccc(OC)c(OC)c2)s1,-3%,4%,16%
COc1ccc(/C=N/Nc2ccccc2)cc1Cn1nc(C)c([N+](=O)[O-])c1C,-2%,-28%,4µM*
COc1ccc(C)cc1NC(=O)CCS(=O)(=O)c1cc2c3c(c1)CCN3C(=O)CC2,.,1%,-3%
CC(=O)Oc1ccc(C(=O)Nc2cccnc2)cc1,-2%,0%,2%
CC/C(=N\NC(=O)c1nnn(-c2nonc2N)c1-c1ccc2c(c1)OCO2)c1ccccc1,9%,-10%,?
COC(=O)c1c(NC(=O)CSc2nnnn2-c2ccccc2)sc2c1CCC(C)C2 (stereo not given),-5%,17%,22%
C[C@H](CO)N1C[C@H](C)[C@@H](CN(C)S(C)(=O)=O)Oc2c(NC(=O)Nc3ccc(C(F)(F)F)cc3)cccc2C1=O,3%,9%,6%
CCC(C)NC(=O)Cn1c(=O)n(CC2CCC(C(=O)NC)CC2)c(=O)c2sccc21 (stereo not given),.,10%,19%
Cc1nnc(N2CCC(C(=O)NCCC(C)C)CC2)c2nn(-c3ccc(Cl)cc3)c(C)c12,.,0%,3%
COc1ccccc1/C(C)=N/NC(=S)NCc1ccccc1,18%,5µM*,2.5µM*
CCOc1ccc(OCC(O)CN2CCc3ccccc3C2)cc1 (stereo not given),-8%,4%,?
CCOC(=O)C1CCN(c2nc3ccccc3nc2C(C#N)C(=O)OCCOC)CC1 (stereo not given),9%,1%,-21%
CCOC(=O)c1nc2sc3c(c2c(=O)n1C(C)C(=O)OCC)CCCC3 (stereo not given),26%,18%,1.3µM*
COc1ccc2c(c1)C=C(CN1CCC(CO)(CCc3ccccc3)CC1)CO2,22%,1%,?
Cc1cccc(N(C)S(=O)(=O)c2ccc(-c3cc(C)no3)s2)c1,9%,-11%,1µM*
Cc1ncsc1C(=O)N1N=C2/C(=C/c3ccc(N4CCOCC4)cc3)CCCC2C1c1ccc(N2CCOCC2)cc1 (stereo not given),21%,-23%,-5%
CC1CCN(CC2CCN(C(=O)NCc3ccccc3)CC2)CC1,.,2%,-2%
SMILES,GLP1R ag,GLP1R cytotox,GLP-1R inv ag
Cc1ccc(S(=O)(=O)Nc2cccc(-c3ccc(N4CCCCC4)nn3)c2)s1,.,-12%,?
Cc1cccc(NC(=O)c2nc[nH]c2C(=O)N(C)Cc2ccccc2)c1,-4%,-2%,-7%
Cc1cn2c(=O)cc(COC(=O)c3cccc(NC(=O)COc4ccccc4Cl)c3)nc2s1,.,2%,9%
Cc1cc(C(=O)COC(=O)c2ccc(O)cc2)c(C)n1CCc1ccc(F)cc1,8%,-15%,?
Cc1cc(C)cc(NC(=O)C2CCCN(S(=O)(=O)c3cccc4nsnc34)C2)c1 (stereo not given),-2%,-14%,-5%
CCNC(=S)Nc1ccc(Cl)c([N+](=O)[O-])c1,0%,2%,?
Cc1ccc(C(=O)NCCSc2c(C)[nH]c3ccccc23)cc1[N+](=O)[O-],-5%,12%,10µM*
COc1cc(C(=O)NCC(c2cccs2)N2CCOCC2)cc(Br)c1OCc1ccccc1 (stereo not given),7%,-20%,6.3µM*
NC(=O)C1CCN(C(=O)c2cc3ccccc3cc2O)CC1,-12%,3%,13%

# Source: PubChem BioAssay
